Source: PubChem
Platelet DG rel: platelet dense granule release activity | AID 1663 | human platelet-rich plasma, SFLLRN dense granule ATP release, luminescence | inhibition, %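 (compounds screened at 7.5 µM in platelet-rich plasma)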 | 300,000 compounds, 0.22% hits;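 active = mean replicate score, as percent of positive control, at or above 50; inconclusive = mean below 50 but at least one replicate at or above 50; inactive = mean and every replicate below 50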
PHOSPHO1 inh: blocks human PHOSPHO1 phosphatase activity | recombinant PHOSPHO1, absorbance phosphatase assay | inhibition, % at 13.3 µM | 290,000 compounds, 1.1% hits | AID 1565; in the data active = inhibition above about 60%
Target sequence (Q8TCT1 whole entry, looked up): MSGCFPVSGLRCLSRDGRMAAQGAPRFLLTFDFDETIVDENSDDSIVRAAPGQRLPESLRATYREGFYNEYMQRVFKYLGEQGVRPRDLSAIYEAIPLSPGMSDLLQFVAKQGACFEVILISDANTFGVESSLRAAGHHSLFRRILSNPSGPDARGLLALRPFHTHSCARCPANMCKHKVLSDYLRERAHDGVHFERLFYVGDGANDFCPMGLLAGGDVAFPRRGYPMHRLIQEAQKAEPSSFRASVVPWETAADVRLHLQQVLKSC
TPT1 inhibitor: inhibitors of Candida albicans tRNA 2'-phosphotransferase TPT1 | recombinant caTPT1, FP RNA substrate dephosphorylation | inhibition, % at 5 µM | 300,000 compounds, 0.81% hits | AID 1962;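 active = inhibition above the mean of all tested compounds plus 3 SD, set per screening campaign, cut at about 24% in these data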;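 note: plate controls were DMSO alone for no effect and ferristatin control at 100 nM for full effect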
SKKanGAS inh: SKKanGAS growth inhibition | S. pyogenes SKKanGAS, kanamycin growth, BacTiter-Glo, 6 h | inhibition, % at 7.5 µM | 300,000 compounds, 1.3% hits | AID 1662;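 active = mean replicate score, as percent of positive control median, at least 50; inconclusive = mean below 50 but one replicate at or above 50; inactive = mean and every replicate below 50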;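 note: strain carries kanamycin resistance gene driven by streptokinase promoter and grows in 40 µg/ml kanamycin; loss of luminescence reflects streptokinase promoter inhibition or plain growth inhibition; 0% = median of DMSO wells and 100% = positive control at its reference dose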
WT yeast gro inh: growth inhibition of WT yeast, mitochondrial fusion screen | mitochondrial fusion phenotypic screen, WT strain | inhibition, % at 10 µM | 190,000 compounds, 2.1% hits | AID 1362; in the data active = inhibition above about 58%; tested in S. cerevisiae
Rtt109 Vps75: blocks Candida albicans Rtt109/Vps75 acetyltransferase activity; 330,000 compounds, 0.16% hits; purified Rtt109/Vps75, ThioGlo CoA-SH fluorescence, 4 h; Q5AAJ8; AID 540336; inhibition, % at 34.9 µM;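 active = inhibition of at least 50% in every replicate; inconclusive = best replicate reaches 50% inhibition but some replicates fall short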
Target sequence (Q5AAJ8 whole entry, looked up): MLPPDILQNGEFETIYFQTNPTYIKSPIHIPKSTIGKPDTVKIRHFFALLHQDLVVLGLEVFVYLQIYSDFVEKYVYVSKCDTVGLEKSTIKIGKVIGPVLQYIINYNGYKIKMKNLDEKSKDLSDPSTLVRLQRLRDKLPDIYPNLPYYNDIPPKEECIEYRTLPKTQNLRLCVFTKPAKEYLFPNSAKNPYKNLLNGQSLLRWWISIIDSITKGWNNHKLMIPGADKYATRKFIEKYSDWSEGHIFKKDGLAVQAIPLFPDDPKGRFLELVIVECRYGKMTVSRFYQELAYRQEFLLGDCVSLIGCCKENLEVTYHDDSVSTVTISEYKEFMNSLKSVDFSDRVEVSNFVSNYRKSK
Starred values were filed as active, the others as inactive; ? = inconclusive; . = not tested or not shown. In the library only some 3.9% were active in any assay of this set; here they are far more common.

SMILES	Platelet DG rel	PHOSPHO1 inh	TPT1 inhibitor	SKKanGAS inh	WT yeast gro inh	Rtt109 Vps75
CCC1CSC(Nc2ccc(C(=O)/C=C/c3ccc(OC)c(OC)c3)cc2)=N1 (stereo not drawn)	-7.6	-2.0	1.6	23.9	64.2*	-1.9
COC(=O)c1ccc(CN2CCC(n3nccc3NC(=O)C3CCCC3)CC2)cc1	1.7	62.6*	-2.6	2.5	.	-4.9
CNS(=O)(=O)c1ccc(NC(=O)c2cnn3c(C(F)F)cc(-c4ccccc4)nc23)cc1	0.2	-14.1	-4.1	53.4*	-12.8	-5.4
S=C(NCc1cccs1)Nc1cc(Cl)cc(Cl)c1	8.8	29.8	-3.7	65.8*	.	6.3
COc1cnc(-c2ccccn2)nc1Oc1ccccc1	0.2	16.2	-2.7	57.1*	-1.7	-1.5
CSc1cccc(CN2CCC(n3nccc3NC(=O)C3CC3)CC2)c1	11.7	63.6*	-3.8	1.7	.	-5.3
CCn1c(COc2ccccc2C)nnc1SCC(=O)CC(=O)Nc1ccccc1	0.2	69.4*	2.2	43.7	44.5	1.3
O=C(NNC(=O)c1cccs1)c1ccc(F)cc1	-0.4	4.0	-1.5	-1.4	.	-7.8
CCOC(=O)CSc1nnc(CNc2ccc(Cl)cc2)n1-c1ccccc1	-9.7	34.9	0.7	0.2	-1.7	16.2
O=C(NC1CCS(=O)(=O)C1)c1ccc(N2CCCCC2)c([N+](=O)[O-])c1 (stereo not drawn)	-2.8	37.0	-1.7	-1.9	.	3.4
CC1=CC2=NC(=O)/C(=C\c3cc(C)n(-c4ccccc4F)c3C)C(=N)N2O1	-3.5	1.7	-1.6	-0.5	6.1	-6.3
Cc1ccc(C)c(N2CCN(C(=O)C(Cc3ccccc3)n3cccc3)CC2)c1 (stereo not drawn)	5.8	-7.3	-2.4	14.5	61.8*	3.1
CCNc1nc(NCC)nc(SCCOc2ccc(C)cc2)n1	-9.4	9.5	-1.0	1.6	87.7*	2.2
NC(=S)Nc1cccc2cc3ccccc3cc12	-5.0	96.8*	-62.8	17.7	-8.2	-50.4
CC1Cc2ccccc2N1C(=O)c1ccc(N2CCCC2)c([N+](=O)[O-])c1 (stereo not drawn)	9.6	4.1	-2.4	-8.5	19.0	57.5*
Cc1ccc2c(C)cc[n+](CCCS(=O)(=O)[O-])c2c1	1.2	-12.5	-0.7	1.7	-3.3	1.0
O=C(OC(C(=O)Nc1cc(Cl)cc(Cl)c1)c1ccccc1)C1=COCCO1 (stereo not drawn)	-6.9	-4.4	-1.1	12.8	58.4*	9.5
Cc1ccc(C(=O)Oc2ccccc2N2CCOCC2)cc1	-3.6	31.6	-5.4	7.8	.	-7.7
CCN(CC(=O)Nc1ccc(OC)cc1)CC(=O)Nc1cccc(C#N)c1	-18.9	9.8	4.5	-2.1	.	0.5
Nc1cn(C2OC(CO)C(O)C2O)c(=O)[nH]c1=O (stereo not drawn)	-0.4	-26.4	.	-2.7	.	-5.6
Oc1[nH]c(N=C2N=c3ccccc3=N2)c2ccccc12	17.6	5.3	-0.2	82.1*	.	-1.4
COc1ccc(S(=O)(=O)N2CCN(CC(=O)NC3CC3)CC2)cc1	-14.9	61.6*	-2.0	1.6	.	-0.2
CCOC(=O)C1=C(CSc2nc3c(cc2C#N)CN(C)CC3)OC(N)=C(C#N)C1c1ccc(F)cc1 (stereo not drawn)	-3.5	66.6*	9.4	16.0	0.7	27.5
Cc1cc(C(=O)CSc2nn3c(=O)c(C(C)(C)C)nnc3s2)c(C)n1-c1ccc(F)cc1	-1.1	102.5*	5.3	23.7	3.0	-1.6
O=C(COC(=O)c1ccc(O)cc1O)c1ccc2c(c1)OCO2	14.8	36.4	-1.5	51.7*	.	1.6
SMILES	Platelet DG rel	PHOSPHO1 inh	TPT1 inhibitor	SKKanGAS inh	WT yeast gro inh	Rtt109 Vps75
Cc1ncc([N+](=O)[O-])n1CCOC(=O)c1ccccc1	2.7	7.0	0.5	1.6	0.9	-6.7
CCN1CCN(CCCN(Cc2ccco2)C(=S)Nc2ccc(Cl)cc2)CC1	-0.1	-2.8	-0.8	-0.2	2.6	-2.4
O=C(Cn1cnc2cc([N+](=O)[O-])ccc2c1=O)Nc1cccc(S(=O)(=O)N2CCCCC2)c1	.	.	.	.	.	9.1
Cc1ccccc1N(CC(=O)N1CCCCCC1)S(C)(=O)=O	-0.4	.	-2.2	-3.0	.	-10.5
CC[C@@H]1CC=C[C@H]2[C@H]1C(=O)N(Cc1ccccc1)[C@H]2c1cc(C)ccc1F	5.3	26.5	.	57.9*	.	.
S=C(NCc1cccs1)Nc1cccc(Cl)c1	-7.5	-3.4	-4.6	4.6	7.6	3.1
O=C(CCN1CCOCC1)c1ccc2c(c1)OCCO2	-23.7	-9.5	-3.9	-7.4	-1.5	5.8
O=C(O)c1cc(NC(=O)c2ccc(Cl)c([N+](=O)[O-])c2)cc(C(=O)O)c1	1.8	18.2	2.1	6.6	-22.3	-8.2
CCOC(=O)C(=NC(C)(C)C)NNc1cc(Cl)ccc1Cl	-2.6	-2.4	-7.8	78.5*	53.1	-5.7
COc1cc(NC(=O)COc2c(C)cc(C)cc2[N+](=O)[O-])c(OC)cc1Cl	3.4	-16.9	1.2	7.6	18.9	51.6*
CCOc1ccc(S(=O)(=O)N2CCCC(C(=O)NCC3CCCO3)C2)cc1Cl (stereo not drawn)	-3.0	.	2.0	-4.0	.	.
COCCNC(=S)N/N=C(\C)CCc1ccc2c(c1)OCO2	0.8	15.5	-2.7	-0.4	-13.5	-2.3
Cc1ccccc1NC(=S)NCCC(c1ccccc1)c1ccccc1	1.7	23.4	0.5	41.6	78.8*	2.2
CS(=O)(=O)N(CC(O)CON=C1c2ccccc2-c2ccccc21)c1ccc(F)cc1 (stereo not drawn)	0.6	-31.3	0.8	3.2	-13.4	4.2
Cc1[nH]c2ccccc2c1/C=C/c1cc[n+](C)cc1	3.0	-88.5	.	2.8	57.7	28.7
Cc1ccc2cc(COC(=O)c3ccncc3)c(=O)[nH]c2c1	2.1	85.6*	-2.9	1.7	-11.4	-2.3
COC(=O)c1ccc(COc2ccc(/C=N/Nc3cccc(C(=O)O)c3)cc2)cc1	2.4	67.6*	2.5	14.7	.	9.7
N#CC(C#N)=C1C=CC=CN1/C(=C\c1ccccc1Cl)C(=O)c1ccccc1	.	-12.2	-5.4	.	67.5*	-3.1
O=S(=O)(c1ccc(Cl)cc1)N1CCN(S(=O)(=O)N2CCCCCC2)CC1	7.7	44.8	11.6	-1.2	-17.0	-7.5
CCOc1ccc(NC(=O)CN(C)C(=O)c2c(C)nn(Cc3ccccc3Cl)c2C)cc1OCC	.	.	.	.	.	-2.0
O=C1/C(=C/c2ccc([N+](=O)[O-])cc2)C=C(c2ccccc2)N1c1ccc(O)cc1	-4.1	21.7	3.8	19.3	51.4	0.8
CCN(C(=O)COC(=O)Cn1c(=O)oc2ccccc21)c1c(N)n(Cc2ccccc2)c(=O)[nH]c1=O	.	.	.	.	.	-13.1
O=C(/C=C/c1cccc(Cl)c1Cl)OCC(=O)N1CCOCC1	.	.	.	.	.	5.4
O=C(NC(CSCc1ccccc1)C(=O)N/N=C/c1ccc(O)cc1O)c1ccc([N+](=O)[O-])cc1 (stereo not drawn)	9.0	12.5	-2.6	70.7*	9.3	8.3
CCCn1c(N2CCN(CC(=O)c3c(C)n(C)c4ccccc34)CC2)nc2c1c(=O)[nH]c(=O)n2C	-4.5	3.7	-2.3	2.8	-12.3	3.2
CC(OC(=O)C1=COCCO1)C(=O)Nc1ccc(Oc2ccccc2)cc1 (stereo not drawn)	2.5	14.1	-2.9	-2.0	-9.1	-0.5
